Assay outcomes deposited in PubChem by National Center for Advancing Translational Sciences (NCATS).
ALDH1A1 block = qHTS Assay for Inhibitors of Aldehyde Dehydrogenase 1 (ALDH1A1). Aldehyde dehydrogenase 1A1 (Homo sapiens), P00352. Purified ALDH1A1, NADH fluorescence, propionaldehyde substrate. Potency, µM (titrated, usually from 75.3 µM), for the others: at the top dose activity, negative = inhibition, hits mostly inhibitors. 7.3% of 220,000 active;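 further: potency means the concentration at half of the fitted maximal effect; plate controls were no enzyme wells and a reference inhibitor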
HPGD inh = qHTS Assay for Inhibitors of HPGD (15-Hydroxyprostaglandin Dehydrogenase); 15-hydroxyprostaglandin dehydrogenase [NAD(+)] (Homo sapiens), P15428; purified HPGD, NADH fluorescence kinetic, PGE2 substrate; Potency, µM, without a hit: at the top dose activity change, negative = inhibition, most hits filed as inhibitors; 4.3% of 150,000 active; AID 894, 2007; further: potency means the concentration at half of the fitted maximal effect
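NADH formation kinetics: reaction with 30 uM PGE2 and 1 mM NAD+ (final), 20 nM enzyme, Tris-HCl pH 8 with Tween 20, after 15 min compound preincubation at room temperature. Fluorescence change, last versus first of five reads.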
LMNA splice mod = qHTS Assay for Modulators of Lamin A Splicing. Potency, µM (series often up to 46.1 µM), for the others: at the highest dose ratio change, negative = inhibition, actives largely listed as inhibitors. 0.01% of 200,000 active. HeLa LMNA splicing GFP/RFP minigene ratio, 48 h; active means well fitted inhibition curve with a large enough effect in the signal ratio, with a control signal flat, not every such curve was filed as active; inconclusive means small, poorly fitted or top-dose-only effect, or effect the other way, or a change in a side signal; the % refers to the signal ratio; further: potency means the concentration at half of the fitted maximal effect
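S3 HeLa cells stably expressing lamin A-EGFP splicing minigene plus DsRed2, 600 cells/well, 48 h compound exposure at 37C. Laser-scanning cytometry; analysed as GFP (500-530 nm)/RFP (575-640 nm) total intensity ratio; 0.5% DMSO vehicle.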
ALOX12 inhib = qHTS Assay for Inhibitors of 12-hLO (12-human lipoxygenase). Potency, µM (highest dose often 57.1 µM), for inactives: at the highest dose activity change, negative = inhibition, usual class: inhibitors. 0.12% of 150,000 active. Polyunsaturated fatty acid lipoxygenase ALOX12 (Homo sapiens), P18054. purified 12-hLO, xylenol orange hydroperoxide absorbance. AID 1452, 2008; active means well fitted inhibition curve with a large enough effect; inconclusive means small, poorly fitted or top-dose-only effect; further: potency means the concentration at half of the fitted maximal effect; nearly all actives have a fitted effect of over 55% in size
Target sequence (P18054 whole entry, looked up): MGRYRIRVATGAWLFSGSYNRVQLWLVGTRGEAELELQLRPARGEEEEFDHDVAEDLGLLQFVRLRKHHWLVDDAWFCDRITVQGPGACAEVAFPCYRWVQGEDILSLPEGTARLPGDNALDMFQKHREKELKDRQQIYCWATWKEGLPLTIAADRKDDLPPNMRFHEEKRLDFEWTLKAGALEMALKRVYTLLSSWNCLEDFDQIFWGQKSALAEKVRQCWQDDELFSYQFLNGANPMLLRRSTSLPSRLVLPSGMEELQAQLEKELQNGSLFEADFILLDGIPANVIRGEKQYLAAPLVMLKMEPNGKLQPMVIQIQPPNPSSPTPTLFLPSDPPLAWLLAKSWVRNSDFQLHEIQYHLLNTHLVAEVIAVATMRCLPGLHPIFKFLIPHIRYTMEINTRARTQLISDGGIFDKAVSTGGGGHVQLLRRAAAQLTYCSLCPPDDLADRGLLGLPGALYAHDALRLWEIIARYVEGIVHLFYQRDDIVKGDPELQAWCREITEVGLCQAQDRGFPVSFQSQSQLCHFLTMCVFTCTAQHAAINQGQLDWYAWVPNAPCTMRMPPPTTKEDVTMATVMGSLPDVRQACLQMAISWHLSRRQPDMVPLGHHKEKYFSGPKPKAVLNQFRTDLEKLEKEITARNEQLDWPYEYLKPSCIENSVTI
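150 nM 12hLO, 25 mM Hepes pH 7.0 + 0.01% Triton X-100; cpd preinc 15 min RT; 40 uM arachidonic acid, 30 min RT; Fe-XO 30 min; A573/A405 ratio as read-out.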
PNC inhibitor = High Content Assay for Compounds that inhibit the Assembly of the Perinucleolar Compartment | 3.1% of 140,000 active | activity change (PNC), negative = inhibition, % at 10 µM | AID 2417, 2010 | PC3M PTB-GFP, PNC prevalence imaging, 16 h; active compounds read low;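 active means readout at or below -70, meaning at least 70% loss of cells showing the perinucleolar compartment, a nuclear body marking cancer cells; inconclusive means readout between -30 and a set limit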;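 further: plate controls were DMSO wells for no effect and camptothecin positive control wells for full effect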
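PC3M cells stably expressing PTB-GFP, 750–1000 cells/well, treated 16 h at 37 °C with compound (23 nl of library stock), in duplicate. After paraformaldehyde fixation and Hoechst stain, imaged at 20x; PNC prevalence scored by image analysis.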
* = called active by the depositor; [ ] = another dose, or the depositor's remark. The list is not random: actives were taken first. Their share in the collection is about 10%. Unless noted, the call rests on the fitted dose curve; in most records, active means well fitted inhibition curve with a large enough effect (not every such curve was filed as active); inconclusive means small, poorly fitted or top-dose-only effect, or another doubt; inactive means no such curve, though single readings can be large or run the other way. Unless noted, on the % scale 0 is the no-effect control and ±100 the full control effect.

For CC(=O)c1cc(Cc2csc(C(C)=O)c2)cs1 the results were ALDH1A1 block -3.1%, HPGD inh -5.0%, LMNA splice mod inconclusive, ALOX12 inhib -3.9% and PNC inhibitor -100.0*.
`CCn1nc(C)c2c(-c3ccccc3)cc(=O)n(C(C)C(=O)NCCc3ccc(OC)c(OC)c3)c21` (stereo unspecified) gave LMNA splice mod -4.7%[46 µM].
O=C(O)CCCCCCCCCC(=O)c1cccs1 was read as ALDH1A1 block 9.5%, HPGD inh 15.8µM*, LMNA splice mod 5.8%, ALOX12 inhib -7.9% and PNC inhibitor -5.4.
NCC1O[C@H](O[C@@H]2C(O)[C@H](O[C@H]3OC(CO)C(O)C(N)C3O)[C@@H](N)C[C@H]2N)[C@@H](N)CC1O (stereo partly specified) was read as ALDH1A1 block -11.7%, HPGD inh -9.5% and ALOX12 inhib -7.6%.
For FCCCOc1ccc(CN2CCN(c3ccccc3F)CC2)cc1 the results were ALDH1A1 block 6.5% and LMNA splice mod -6.3%[46 µM].
Screening COC(=O)c1ccc(=O)n(CC(=O)c2ccc(Cl)cc2)c1 returned ALDH1A1 block 4.6% and LMNA splice mod inconclusive.
`O=C(N/N=C/c1coc2ccccc2c1=O)c1cn(-c2ccccc2)nc1-c1ccccc1` gave ALDH1A1 block 3.16µM*, HPGD inh -15.1%, LMNA splice mod -6.6%, ALOX12 inhib 0.6% and PNC inhibitor -11.0.
`COC(=O)c1ccc(C(NC(=O)OCc2ccccc2)/C(=C/[C@@H](C)C(=O)N(C)C)c2cccnc2)cc1` (stereo partly specified) gave ALDH1A1 block -1.5%, HPGD inh -0.1% and ALOX12 inhib 2.3%.
Cc1ccccc1C(=O)Nc1cccc(-c2ccc3nncn3n2)c1 was read as ALDH1A1 block 14.1µM*.
For Cc1ccc(-c2nn(-c3ccccc3)cc2C=C2C(=O)CC(C)(C)CC2=O)cc1 the results were ALDH1A1 block 3.8%, HPGD inh -17.4%, LMNA splice mod inconclusive, ALOX12 inhib -1.4% and PNC inhibitor 17.3.
`CCCCCCCCCCCCC(C(=O)O)C(C)C(=O)O` (stereo unspecified) gave ALDH1A1 block 4.7%, HPGD inh -18.8% and ALOX12 inhib -5.2%.
Screening COc1cc(CNC(=O)c2ccc(Cn3nc(C)c(Cl)c3C)o2)cc(OC)c1 returned ALDH1A1 block -8.5%, HPGD inh -5.2%, LMNA splice mod -25.1%, ALOX12 inhib -12.3% and PNC inhibitor 20.0.
`COc1ccc(/C=C/C(=O)NC(=S)Nc2ccc(S(=O)(=O)Nc3cc(OC)ncn3)cc2)cc1` gave ALDH1A1 block 28.2µM*.
Screening CC1=CC2C(CC1=O)C(C)=CCC2C(C)C (stereo unspecified) returned ALDH1A1 block -10.6%, HPGD inh -5.3%, LMNA splice mod 3.4% and ALOX12 inhib -2.6%.
CCc1nc2c(sc3nc4c(cc32)COC(C)(C)C4)c(=O)n1Cc1ccccc1 was read as ALDH1A1 block 0.708µM*, HPGD inh inconclusive, LMNA splice mod 7.6%, ALOX12 inhib 6.8% and PNC inhibitor 36.3.
`O=C1C=C(NCCN2CCOCC2)C(=O)c2cnccc21` gave ALDH1A1 block -8.2%, HPGD inh -15.9%, LMNA splice mod inconclusive, ALOX12 inhib -7.2% and PNC inhibitor -82.3*.
`CS(=O)(=O)c1ccc(S(=O)CC(=O)OCc2ccccc2)c([N+](=O)[O-])c1` (stereo unspecified) gave ALDH1A1 block 12.6µM* and LMNA splice mod inconclusive.
For CC(C)C(=O)c1cn(CC(=O)NCC2CCCO2)c2ccccc12 (stereo unspecified) the results were ALDH1A1 block 22.4µM*, HPGD inh -12.5%, LMNA splice mod 8.3%, ALOX12 inhib -7.0% and PNC inhibitor 27.1.
`CCc1nnc(NC(=O)CSc2nnnn2C)s1` gave ALDH1A1 block 3.9%, HPGD inh inconclusive, LMNA splice mod -5.5%, ALOX12 inhib -2.4% and PNC inhibitor 144.0.
For O=C(Nc1nccs1)C1(S(=O)(=O)c2ccc(Cl)cc2)CC1 the results were ALDH1A1 block 11.2µM*, LMNA splice mod 3.4%, ALOX12 inhib -8.9% and PNC inhibitor -10.6.
`CC1(C)CC(=O)C2=C(C1)OC(N)=C(C#N)C2c1cccs1` (stereo unspecified) gave ALDH1A1 block 22.4µM* and LMNA splice mod 1.0%[46 µM].
`COC(=O)[C@@]1(Cc2ccc(F)cc2)[C@H]2c3cc(C(=O)N4CCCC4)n(CCc4c[nH]c5ccc(OC)cc45)c3C[C@H]2CN1C(=O)c1ccccc1` gave ALDH1A1 block -9.8%, HPGD inh -14.7%, LMNA splice mod -9.3%, ALOX12 inhib 0.0% and PNC inhibitor 55.5.
For COc1ccc(CN(C(C)=O)c2cccc(C)c2C)cc1 the results were ALDH1A1 block 5.01µM*, HPGD inh -3.7%, LMNA splice mod inconclusive, ALOX12 inhib -7.3% and PNC inhibitor -107.1*.
For CC(=O)c1cccc(CN2CCN(Cc3ccc(C)cc3)C(CCO)C2)c1 (stereo unspecified) the results were ALDH1A1 block 8.6%.
`C=CCc1c(C)nc2nc(SCC(=O)Nc3ccccc3CC)nn2c1C` gave LMNA splice mod -2.6%[46 µM].
Screening O=C(C1CC1)N1CCN(C(c2ccccc2)c2ccccc2)CC1 returned ALDH1A1 block 1.12µM*, HPGD inh -6.2%, LMNA splice mod 1.9%, ALOX12 inhib 7.4% and PNC inhibitor 10.5.
Cc1nc(-c2ccc(F)cc2)sc1CCNC(=O)c1ccccc1C(F)(F)F was read as LMNA splice mod 22.9%[46 µM].
Screening CSc1ccccc1NS(=O)(=O)c1ccccc1 returned ALDH1A1 block 8.91µM*, HPGD inh -8.4%, LMNA splice mod 13.0%, ALOX12 inhib -1.4% and PNC inhibitor -29.4.
Screening COC(=O)Cn1c(=NC(=O)CN2C(=O)CCC2=O)sc2cc(S(N)(=O)=O)ccc21 returned ALDH1A1 block -0.6%, HPGD inh -13.6%, LMNA splice mod 4.7%, ALOX12 inhib -1.6% and PNC inhibitor -4.8.
`N#Cc1c(-c2ccc(Br)cc2)cc(-c2cccnc2)nc1N` gave ALDH1A1 block 2.3%, HPGD inh -10.6%, LMNA splice mod -3.7%, ALOX12 inhib -1.6% and PNC inhibitor -11.1.
Screening O=C(c1ccco1)N1CCC2(CC1)CCN(c1ccc(-c3ccccc3)cc1)CC2 returned ALDH1A1 block -4.9%, HPGD inh -9.2% and ALOX12 inhib -0.7%.
`CCc1c(C)nc(SCC(=O)Nc2cccc(Br)c2)[nH]c1=O` gave ALDH1A1 block -3.6%, HPGD inh 3.55µM*, LMNA splice mod inconclusive, ALOX12 inhib -3.3% and PNC inhibitor 59.1.
Screening O=C(c1cccc(C(F)(F)F)c1)N1CCN(c2cc(=O)[nH]nc2-c2ccccc2)CC1 returned ALDH1A1 block 2.99µM*, HPGD inh 23.1%, LMNA splice mod 9.3%, ALOX12 inhib -2.9% and PNC inhibitor 84.8.
Screening Cc1ccc(-c2nc3sc(CCNC(=O)c4ccco4)c(C)n3n2)cc1 returned LMNA splice mod -8.0%[46 µM].
For CNc1ccccc1C(C)(C)c1cc(C)[nH]n1 the results were ALDH1A1 block 9.6% and LMNA splice mod -6.7%[9.22 µM].
For CCCCC[C@H](O)/C=C/C=C\C/C=C\CCCCC(=O)O the results were ALDH1A1 block 0.2%, HPGD inh 1.5% and ALOX12 inhib 3.1%.
`Cc1ccccc1CNCCCSc1nnnn1-c1ccccc1` gave LMNA splice mod -0.4%[46 µM].
